PRC2 inh – EZH2/PRC2 methyltransferase inhibitors, primary screen, biochemical, DELFIA time-resolved fluorescence, single point | inhibition, % at 12.5 µM | AID 651548, 2012 | hit rate 0.35% among 57,000 | Histone-lysine N-methyltransferase EZH2 (Homo sapiens), Q15910 | PRC2 H3K27 methylation, DELFIA TRF, 1 h;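 active = mean inhibition of replicates at least 50% and every single replicate also reaching 50%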;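 also: dimethyl H3K27 on biotinylated H3 21-44 peptide detected by antibody; plate controls were median neutral control wells for no effect and median positive control wells for full effect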
Target sequence (Q15910 whole entry, looked up): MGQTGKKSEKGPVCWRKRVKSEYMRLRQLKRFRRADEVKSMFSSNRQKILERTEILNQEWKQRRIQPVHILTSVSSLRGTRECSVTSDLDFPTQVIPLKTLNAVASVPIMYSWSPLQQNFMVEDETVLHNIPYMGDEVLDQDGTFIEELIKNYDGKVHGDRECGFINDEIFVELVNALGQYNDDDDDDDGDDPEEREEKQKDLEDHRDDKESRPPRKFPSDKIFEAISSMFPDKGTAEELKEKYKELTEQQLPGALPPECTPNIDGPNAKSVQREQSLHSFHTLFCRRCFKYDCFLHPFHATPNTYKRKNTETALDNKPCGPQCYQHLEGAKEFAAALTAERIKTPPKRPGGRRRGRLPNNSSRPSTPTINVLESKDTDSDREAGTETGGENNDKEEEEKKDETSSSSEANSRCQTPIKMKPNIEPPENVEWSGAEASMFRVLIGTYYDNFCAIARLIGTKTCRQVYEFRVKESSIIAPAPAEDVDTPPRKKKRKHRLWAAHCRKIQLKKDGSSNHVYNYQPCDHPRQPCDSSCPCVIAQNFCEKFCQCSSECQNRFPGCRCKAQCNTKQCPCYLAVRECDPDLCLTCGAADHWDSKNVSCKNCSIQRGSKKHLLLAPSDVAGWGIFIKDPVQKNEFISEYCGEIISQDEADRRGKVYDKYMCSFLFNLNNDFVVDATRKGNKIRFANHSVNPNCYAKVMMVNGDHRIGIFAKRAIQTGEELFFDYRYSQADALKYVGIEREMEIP
Starred values were filed as active, the others as inactive. Many of the other results were omitted from the sample, so hits are more common in it than they were.

`O=C(NO)c1cccc(C(=O)N/N=C/c2ccc(O)c3ccccc23)c1` gave PRC2 inh -3.2.
`O=C(CSc1n[nH]c(-c2ccccc2)n1)Nc1cccc(C(F)(F)F)c1` gave PRC2 inh 7.7.
For COC(=O)CCCCCCC(=O)N/N=C/c1cccnc1 the results were PRC2 inh 23.7.
For CCC1(C)Cc2ccccc2-c2nc3[nH]nc(SCC(=O)Nc4ccc(OC)c(Cl)c4)n3c(=O)c21 (stereo unspecified) the results were PRC2 inh 60.1*.
Screening C[C@H]1CN([C@@H](C)CO)S(=O)(=O)c2ccc(/C=C/c3ccccc3)cc2O[C@@H]1CN(C)Cc1ccc(C(=O)O)cc1 returned PRC2 inh 52.8*.
Screening NC(=O)CSc1nc2ccccc2n1Cc1ccccc1F returned PRC2 inh 0.9.
For O=C(Cn1cnc2ccccc2c1=O)Nc1ccc2c(c1)Cc1ccccc1-2 the results were PRC2 inh -2.8.
For COc1ccc(S(=O)(=O)Nc2ccc(Br)c3cccnc23)c([N+](=O)[O-])c1 the results were PRC2 inh 31.3.
For O=C(NO)c1cccc(C(=O)N/N=C/c2ccc(O)c(O)c2)c1 the results were PRC2 inh 94.4*.
COC(=O)CCCCCCC(=O)N/N=C/c1cccc(Oc2ccccc2)c1 was read as PRC2 inh 55.6*.
`CCC1=Nc2cc(C(=O)N(C)Cc3ccccc3)ccc2Sc2ccc(C)cc21` gave PRC2 inh 23.6.
For CCOc1cc(/C=N/NC(=O)CCCCCCC(=O)NO)ccc1O the results were PRC2 inh 8.3.
For O=C(CCCCC(=O)N/N=C/c1ccccc1Br)NO the results were PRC2 inh 23.1.
`O=C(CSc1nc2c(c(C(F)(F)F)n1)CCc1ccccc1-2)Nc1c(F)cc(F)cc1Br` gave PRC2 inh 4.2.
For O=C(CCCCCCC(=O)Nc1ccccc1O)N/N=C/c1cc(Br)c(O)c(Br)c1 the results were PRC2 inh 24.3.
O=C(CSc1nnc2ccccn12)Nc1c(Cl)cc(Cl)cc1Cl was read as PRC2 inh -9.0.
For Cc1cccc(NC(=O)c2ccccc2NC(=O)COc2ccccc2Cl)c1C the results were PRC2 inh -2.3.
`O=C(CSc1nc2ccccc2[nH]1)Nc1ccc(Cl)c(Br)c1` gave PRC2 inh 54.3*.
Screening COc1cc(Br)c(/C=N/NC(=O)c2ccccc2O)cc1OC returned PRC2 inh 67.1*.
Screening C[C@H]1CN([C@@H](C)CO)S(=O)(=O)c2ccc(C3=CCCCC3)cc2O[C@@H]1CN(C)Cc1cccc(C(=O)O)c1 returned PRC2 inh 43.6.
For COC(=O)CCCCCCC(=O)N/N=C/c1ccccc1 the results were PRC2 inh 22.0.
Screening O=c1cc(O)cc(/C=C/c2ccc(O)c(O)c2)o1 returned PRC2 inh 86.9*.
Screening CC(=O)c1ccc(O[C@@H]2O[C@H](CO)[C@@H](O)[C@H](O)[C@H]2O)c(/C=C/C(C)(C)O)c1 returned PRC2 inh 4.9.
For C[C@@H]1CN([C@H](C)CO)S(=O)(=O)c2ccc(Br)cc2O[C@H]1CN(C)Cc1cccc(C(=O)O)c1 the results were PRC2 inh 0.6.
For C[C@H](CO)N1C[C@H](C)[C@@H](CN(C)Cc2cccc(C(=O)O)c2)Oc2cc(Br)ccc2S1(=O)=O the results were PRC2 inh 12.5.
N#C/C(=C/c1ccc(O)c(O)c1)C(=O)Nc1ccccc1 was read as PRC2 inh 17.5.
`CN(CCO)c1ccc(/C=N/NC(=O)c2ccc(C(=O)NO)cc2)cc1` gave PRC2 inh 0.4.
For O=C(N/N=C/c1ccc(-c2cccc(Cl)c2)o1)c1ccccn1 the results were PRC2 inh 5.9.
COc1ccc(/C=C/c2cc(O)cc(O[C@@H]3O[C@H](CO)[C@@H](O)[C@H](O)[C@H]3O)c2)cc1 was read as PRC2 inh -0.4.
For O=C(CCCCCC(=O)N/N=C/c1ccc(O)cc1O)NO the results were PRC2 inh 5.3.
Screening Cc1cc(NC(=O)CSc2nc3ccccc3[nH]2)ccc1Br returned PRC2 inh 7.9.
Screening COc1ccc(C#Cc2ccc3c(c2)[C@]2(C(=O)N3)[C@H](c3ccccc3OCCO)N3[C@H](c4ccccc4)[C@H](c4ccccc4)OC(=O)[C@H]3[C@@H]2C(N)=O)cc1 returned PRC2 inh -38.0.
`O=C(NO)c1cccc(C(=O)N/N=C/c2cc(Br)ccc2O)c1` gave PRC2 inh 8.4.
For C[C@H]1CN([C@@H](C)CO)S(=O)(=O)c2ccc(/C=C/c3ccccc3)cc2O[C@H]1CN(C)Cc1ccccc1 the results were PRC2 inh 10.3.
`CC1=Nc2ccc(C)cc2/C1=C\c1c(N)n2nc(S(=O)(=O)CC(C)C)sc2nc1=O` gave PRC2 inh 24.8.
Screening O=C(CSc1nnc(-c2ccc(Br)cc2)o1)Nc1cccc(C(=O)N2CCOCC2)c1 returned PRC2 inh -5.4.
`CO[C@@H](CN(C)S(=O)(=O)c1ccc(C)cc1)[C@@H](C)CN(Cc1ccccc1Cl)[C@H](C)CO` gave PRC2 inh 51.1*.
Screening O=C(NO)c1ccc(C(=O)N/N=C/c2c(O)cc(O)cc2O)cc1 returned PRC2 inh 40.2.
COc1ccc(OCc2nc3ccccc3n2Cc2c(F)cccc2Cl)cc1 was read as PRC2 inh 27.9.
For O=C(CCCCCC(=O)N/N=C/c1ccoc1)NO the results were PRC2 inh 1.7.
For Cn1c(SCC(=O)Nc2cc(Cl)c(Cl)cc2Cl)nnc1-c1ccccc1 the results were PRC2 inh 1.4.
Screening COc1ccc(C)cc1NC(=O)CNS(=O)(=O)c1ccccc1 returned PRC2 inh -0.6.
Screening O=C(NO)c1cccc(C(=O)N/N=C/c2ccc3ccccc3c2)c1 returned PRC2 inh 6.2.
CCn1c(SCC(=O)c2ccc(OC)cc2)nnc1-c1ccccc1Cl was read as PRC2 inh 14.1.
For CC(C)Nc1cccnc1N1CCN(C(=O)c2cc3cc(O)ccc3[nH]2)CC1 the results were PRC2 inh -7.5.
For O=C(O)COc1ccc(Cl)cc1CO the results were PRC2 inh -5.3.
`CO[C@@H](CN(C)S(=O)(=O)c1ccc(C)cc1)[C@@H](C)CN(Cc1ccccc1Cl)[C@@H](C)CO` gave PRC2 inh 37.9.
COc1ccc(C#Cc2ccc3c(c2)[C@]2(C(=O)N3)[C@H](C(=O)O)[C@H]3C(=O)O[C@H](c4ccccc4)[C@H](c4ccccc4)N3[C@@H]2c2ccccc2OCCO)cc1 was read as PRC2 inh 75.1*.

From PubChem BioAssay
